# According to the supplement of paper PMC8728848:
# About 410 targets per protein were measured; listed, in parts, are those with the strongest signals and a random draw of the rest.
# Tests used:
# Assay in all cases: glycan array binding signal (z-score within array); higher = stronger binding
# Details in all cases: glycan notation: IUPAC condensed, linker removed
# [1] = biological target: Gal3S(b1-3)GalNAc
# Summary of the method: (§1)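 From the Consortium for Functional Glycomics database, 3228 arrays were curated, keeping only those whose protein sequence was available. Binding is given as a within-array Z-score averaged across arrays sharing a protein sequence and across linkers. Negative Z-scores can be read as non-binding.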
# [2] = biological target: Gal3S6S(b1-4)GlcNAc
# Summary of the method: as §1
# [3] = biological target: Gal4S(b1-4)GlcNAc
# Summary of the method: as §1
# [4] = biological target: Gal6S(b1-4)GlcNAc
# Summary of the method: as §1
# [5] = biological target: GalNAc(b1-3)Gal
# Summary of the method: as §1
# [6] = biological target: GalNAc(b1-3)Gal(a1-6)Gal(b1-4)Glc
# Summary of the method: as §1
# [7] = biological target: GalNAc6S(b1-4)GlcNAc
# Summary of the method: as §1
# [8] = biological target: Glc(a1-4)Glc(a1-4)Glc(a1-4)Glc
# Summary of the method: as §1
# [9] = biological target: GlcA3S(b1-3)Gal(b1-4)GlcNAc(b1-2)Man
# Summary of the method: as §1
# [10] = biological target: GlcNAc(a1-3)Gal(b1-4)GlcNAc
# Summary of the method: as §1
# [11] = biological target: GlcNAc(a1-4)Gal(b1-4)GlcNAc
# Summary of the method: as §1
# [12] = biological target: GlcNAc(b1-2)[GlcNAc(b1-6)]Man(a1-6)[GlcNAc(b1-4)][GlcNAc(b1-2)Man(a1-3)]Man(b1-4)GlcNAc(b1-4)GlcNAc
# Summary of the method: as §1
# [13] = biological target: GlcNAc(b1-3)Fuc
# Summary of the method: as §1
# [14] = biological target: GlcNAc(b1-3)Gal(b1-4)GlcNAc(b1-3)Gal(b1-4)GlcNAc(b1-2)Man(a1-3)[GlcNAc(b1-3)Gal(b1-4)GlcNAc(b1-3)Gal(b1-4)GlcNAc(b1-2)Man(a1-6)]Man(b1-4)GlcNAc(b1-4)[Fuc(a1-6)]GlcNAc
# Summary of the method: as §1
# [15] = biological target: GlcNAc(b1-3)Gal(b1-4)GlcNAc(b1-3)Gal(b1-4)GlcNAc(b1-3)Gal(b1-4)GlcNAc(b1-2)[GlcNAc(b1-3)Gal(b1-4)GlcNAc(b1-3)Gal(b1-4)GlcNAc(b1-3)Gal(b1-4)GlcNAc(b1-6)]Man(a1-6)[GlcNAc(b1-3)Gal(b1-4)GlcNAc(b1-3)Gal(b1-4)GlcNAc(b1-3)Gal(b1-4)GlcNAc(b1-2)Man(a1-3)]Man(b1-4)GlcNAc(b1-4)[Fuc(a1-6)]GlcNAc
# Summary of the method: as §1
# [16] = biological target: Kdn(a2-3)Gal(b1-3)GlcNAc
# Summary of the method: as §1
# [17] = biological target: Man(a1-2)Man(a1-3)[Man(a1-2)Man(a1-6)]Man
# Summary of the method: as §1
# [18] = biological target: Neu5Ac(a2-3)Gal
# Summary of the method: as §1
# [19] = biological target: Neu5Ac(a2-3)Gal(b1-3)GalNAc6S
# Summary of the method: as §1
# [20] = biological target: Neu5Ac(a2-3)Gal(b1-4)GlcNAc(b1-2)Man
# Summary of the method: as §1
# [21] = biological target: Neu5Ac(a2-3)Gal(b1-4)GlcNAc(b1-3)Gal
# Summary of the method: as §1
# [22] = biological target: Neu5Ac(a2-3)Gal(b1-4)GlcNAc(b1-3)Gal(b1-4)GlcNAc(b1-2)Man(a1-3)[Neu5Ac(a2-3)Gal(b1-4)GlcNAc(b1-3)Gal(b1-4)GlcNAc(b1-2)Man(a1-6)]Man(b1-4)GlcNAc(b1-4)GlcNAc
# Summary of the method: as §1
# [23] = biological target: Neu5Ac(a2-3)Gal(b1-4)GlcNAc(b1-3)GalNAc
# Summary of the method: as §1
# [24] = biological target: Neu5Ac(a2-3)Gal(b1-4)GlcNAc6S
# Summary of the method: as §1
# [25] = biological target: Neu5Ac(a2-3)Gal(b1-4)[Fuc(a1-3)]GlcNAc(b1-6)[Neu5Ac(a2-3)Gal(b1-3)]GalNAc
# Summary of the method: as §1
# [26] = biological target: Neu5Ac(a2-6)Gal(b1-4)GlcNAc(b1-3)Gal(b1-4)GlcNAc(b1-3)Gal(b1-4)GlcNAc(b1-2)Man(a1-3)[Neu5Ac(a2-6)Gal(b1-4)GlcNAc(b1-3)Gal(b1-4)GlcNAc(b1-3)Gal(b1-4)GlcNAc(b1-2)Man(a1-6)]GalNAc
# Summary of the method: as §1
# [27] = biological target: Neu5Ac(a2-6)Gal(b1-4)GlcNAc6S
# Summary of the method: as §1
# [28] = biological target: Neu5Ac(a2-8)Neu5Ac
# Summary of the method: as §1
# [29] = biological target: Neu5Ac(a2-8)Neu5Ac(a2-3)Gal(b1-4)GlcNAc
# Summary of the method: as §1
# [30] = biological target: Neu5Ac(a2-8)Neu5Ac(a2-3)[GalNAc(b1-4)]Gal(b1-4)Glc
# Summary of the method: as §1
binder,measurement,setting,value
"SspB A3vp1 (Streptococcus gordonii), Q54186 (protein) MTNEADYQAKLAAYQTELARVQKANADAKATYEKAVEDNKAKNAAIKAENEEIKQRNAVAKTDYEAKLAKYEADLAKYKKEFAAYTAALAEAESKKKQDGYLSEPRSQSLNFKSEPNAIRTIDSSVHQYGQQELDALVKSWGISPTNPDRKKSRAYSYFNAINSNNTYAKLVLEKDKPVDVTYTGLKNSSFNGKKISKVVYTYTLKETGFNDGTKMTMFASSDPTVTAWYNDYFTSTNINVKVKFYDEEGQLMNLTGGLVNFSSLNRGNGSGAIDKDAIESVRNFNGRYIPISGSSIKIHENNSAYADSSNAEKSLGARWNTSEWDTTSSPNNWYGAIVGEITQSEISFNMASSKSGNIWFAFNSNINAIGVPTKPVAPTAPTQPMYETEKPLEPAPVAPSYENEPTPPVKTPDQPEPSKPAAALEHHHHHH",glycan array binding signal (z-score),[1],0.06
same,glycan array binding signal (z-score),[2],-0.52
same,glycan array binding signal (z-score),[3],0.061
same,glycan array binding signal (z-score),[4],-0.624
same,glycan array binding signal (z-score),[5],0.001
same,glycan array binding signal (z-score),[6],0.652
same,glycan array binding signal (z-score),[7],-0.623
same,glycan array binding signal (z-score),[8],-0.964
same,glycan array binding signal (z-score),[9],-1.19
same,glycan array binding signal (z-score),[10],-0.25
same,glycan array binding signal (z-score),[11],-0.84
same,glycan array binding signal (z-score),[12],-0.233
same,glycan array binding signal (z-score),[13],-0.426
same,glycan array binding signal (z-score),[14],1.62
same,glycan array binding signal (z-score),[15],-0.133
same,glycan array binding signal (z-score),[16],-0.933
same,glycan array binding signal (z-score),[17],-0.889
same,glycan array binding signal (z-score),[18],-0.167
same,glycan array binding signal (z-score),[19],-0.287
same,glycan array binding signal (z-score),[20],1.88
same,glycan array binding signal (z-score),[21],-0.803
same,glycan array binding signal (z-score),[22],3.69
same,glycan array binding signal (z-score),[23],-0.47
same,glycan array binding signal (z-score),[24],-0.678
same,glycan array binding signal (z-score),[25],5.21
same,glycan array binding signal (z-score),[26],1.36
same,glycan array binding signal (z-score),[27],-0.165
same,glycan array binding signal (z-score),[28],-0.582
same,glycan array binding signal (z-score),[29],-1.25
same,glycan array binding signal (z-score),[30],-0.166
